This note sets out measurements from publication PMC11006913.

Changes are numbered by the printed parent chain.

Holding throughout (experiment): PBM; 200 nM protein, PBS
Details in all cases: dsDNA, one strand shown

Assay [1] deals with NKX2-5 (Homo sapiens, UniProt P52952 125-210, R139K).
In assay [2] the target is T1, NKX2-4 (Homo sapiens, UniProt Q9H2Z4 175-261, P217L).
T1 sequence: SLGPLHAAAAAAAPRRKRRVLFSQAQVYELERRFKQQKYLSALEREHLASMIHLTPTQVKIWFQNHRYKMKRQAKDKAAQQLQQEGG

The target in assay [3] is T2, NKX2-4 (Homo sapiens, UniProt Q9H2Z4 175-261, T231S).
T2 sequence: T1 sequence with L43P, T57S

The target of assay [4] is T3, NKX2-6 (Homo sapiens, UniProt A6NCS4 118-204, R150C).
T3 sequence: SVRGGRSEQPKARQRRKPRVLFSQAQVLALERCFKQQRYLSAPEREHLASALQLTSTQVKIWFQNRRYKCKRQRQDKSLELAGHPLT

The target of assay [5] is T4, NKX2-6 (Homo sapiens, UniProt A6NCS4 118-204).
T4 sequence: T3 sequence with C33R

The target in assay [6] is T5, NKX2-6 (Homo sapiens, UniProt A6NCS4 118-204, F151L).
T5 sequence: T3 sequence with C33R, F34L

The target in assay [7] is NKX3-2 (Homo sapiens, UniProt P78367 192-278, P234S).
Assay [8] concerns the target NKX2-5 (Homo sapiens, UniProt P52952 125-210).
Assay [9] addresses NKX3-2 (Homo sapiens, UniProt P78367 192-278).
Assay [10] has as its target T6, NKX2-4 (Homo sapiens, UniProt Q9H2Z4 175-261).
T6 sequence: T1 sequence with L43P

The target in assay [11] is T7, NKX2-4 (Homo sapiens, UniProt Q9H2Z4 175-261, R246Q).
T7 sequence: T1 sequence with L43P, R72Q

For assay [12], the target named is T8, VENTX (Homo sapiens, UniProt O95231 78-163, R121Q).
T8 sequence: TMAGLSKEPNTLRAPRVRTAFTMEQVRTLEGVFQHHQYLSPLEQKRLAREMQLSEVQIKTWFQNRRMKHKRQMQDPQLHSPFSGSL

The target of assay [13] is T9, VENTX (Homo sapiens, UniProt O95231 78-163).
T9 sequence: T8 sequence with Q44R

Assay [14] has as its target T10, VENTX (Homo sapiens, UniProt O95231 78-163, Y115F).
T10 sequence: T8 sequence with Y38F, Q44R

The target of the next assay is HOXB6 (Homo sapiens, UniProt P17509 132-218, K202E).
In assay [15] the target is HOXA2 (Homo sapiens, UniProt O43364 129-215, R185T).
In assay [16] the target is HOXA2 (Homo sapiens, UniProt O43364 129-215, R185K).
For assay [17], the target named is HOXA2 (Homo sapiens, UniProt O43364 129-215, Y150S).
The target of assay [18] is HOXA2 (Homo sapiens, UniProt O43364 129-215).
Sequence of HOXA2 (Homo sapiens, UniProt O43364 129-215) (O43364 129-215): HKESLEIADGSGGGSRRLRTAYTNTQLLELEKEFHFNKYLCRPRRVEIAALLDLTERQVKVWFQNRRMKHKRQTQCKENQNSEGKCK

Sequence of NKX2-5 (Homo sapiens, UniProt P52952 125-210) (P52952 125-210): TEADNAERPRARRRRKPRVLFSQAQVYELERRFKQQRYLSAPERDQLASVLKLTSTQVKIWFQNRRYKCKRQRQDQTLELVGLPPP
Sequence of NKX2-5 (Homo sapiens, UniProt P52952 125-210, R139K) (P52952 125-210 R139K): as the sequence (P52952 125-210) above, with R15K counted along it
Sequence of NKX3-2 (Homo sapiens, UniProt P78367 192-278) (P78367 192-278): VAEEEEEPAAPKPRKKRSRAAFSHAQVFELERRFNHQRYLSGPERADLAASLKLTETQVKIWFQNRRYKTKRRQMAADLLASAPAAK
Sequence of NKX3-2 (Homo sapiens, UniProt P78367 192-278, P234S) (P78367 192-278 P234S): as the sequence (P78367 192-278) above, with P43S counted along it
Sequence of HOXA2 (Homo sapiens, UniProt O43364 129-215, R185K) (O43364 129-215 R185K): as the sequence (O43364 129-215) above, with R57K counted along it
Sequence of HOXB6 (P17509 132-218 K202E): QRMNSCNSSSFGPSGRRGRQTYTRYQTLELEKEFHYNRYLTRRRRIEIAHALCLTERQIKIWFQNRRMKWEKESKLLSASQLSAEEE
Sequence of HOXA2 (Homo sapiens, UniProt O43364 129-215, R185T) (O43364 129-215 R185T): as the sequence (O43364 129-215) above, with R57T counted along it
Sequence of HOXA2 (Homo sapiens, UniProt O43364 129-215, Y150S) (O43364 129-215 Y150S): as the sequence (O43364 129-215) above, with Y22S counted along it

Regarding AAGTGGTC, the binding signal in the assay with NKX2-5 [1] was 12.6 upbm affinity estimate (log intensity, higher = more binding, comparable within an allelic series); with NKX2-4 [2] it was 12.4 upbm affinity estimate (log intensity, higher = more binding, comparable within an allelic series); in the assay with NKX2-4 [3] it was 12.8 upbm affinity estimate (log intensity, higher = more binding, comparable within an allelic series); with NKX2-6 [4] it was 11.8 upbm affinity estimate (log intensity, higher = more binding, comparable within an allelic series); with NKX2-6 [5] it was 13.4 upbm affinity estimate (log intensity, higher = more binding, comparable within an allelic series); with NKX2-6 [6], 10.5 upbm affinity estimate (log intensity, higher = more binding, comparable within an allelic series). Further, the binding signal was 12.9 upbm affinity estimate (log intensity, higher = more binding, comparable within an allelic series) with NKX3-2 [7]; 12.6 upbm affinity estimate (log intensity, higher = more binding, comparable within an allelic series) with NKX2-5 [8]; 12.9 upbm affinity estimate (log intensity, higher = more binding, comparable within an allelic series) with NKX3-2 [9].

Consider CACTCAAG, for which the binding signal was 12.5 upbm affinity estimate (log intensity, higher = more binding, comparable within an allelic series) with NKX2-5 [1]; 12.5 upbm affinity estimate (log intensity, higher = more binding, comparable within an allelic series) with NKX2-4 [2]; 13 upbm affinity estimate (log intensity, higher = more binding, comparable within an allelic series) with NKX2-4 [3]; 12.4 upbm affinity estimate (log intensity, higher = more binding, comparable within an allelic series) with NKX2-4 [10]; 11.6 upbm affinity estimate (log intensity, higher = more binding, comparable within an allelic series) with NKX2-6 [4]; 13.5 upbm affinity estimate (log intensity, higher = more binding, comparable within an allelic series) with NKX2-6 [5]. Further, the binding signal in the assay with NKX2-4 [11] is 13.1 upbm affinity estimate (log intensity, higher = more binding, comparable within an allelic series); with NKX2-6 [6] it was 10.5 upbm affinity estimate (log intensity, higher = more binding, comparable within an allelic series); in the assay with NKX2-5 [8], 12.3 upbm affinity estimate (log intensity, higher = more binding, comparable within an allelic series).

Regarding TACTTGAA, the binding signal is 12.6 upbm affinity estimate (log intensity, higher = more binding, comparable within an allelic series) with NKX2-5 [1]; 12.7 upbm affinity estimate (log intensity, higher = more binding, comparable within an allelic series) with NKX2-4 [2]; 13.2 upbm affinity estimate (log intensity, higher = more binding, comparable within an allelic series) in the assay with NKX2-4 [3]; 12.6 upbm affinity estimate (log intensity, higher = more binding, comparable within an allelic series) with NKX2-4 [10]; 11.6 upbm affinity estimate (log intensity, higher = more binding, comparable within an allelic series) with NKX2-6 [4]; 13.4 upbm affinity estimate (log intensity, higher = more binding, comparable within an allelic series) with NKX2-6 [5]. Besides, the binding signal with NKX2-4 [11] was 13.3 upbm affinity estimate (log intensity, higher = more binding, comparable within an allelic series); in the assay with NKX2-6 [6] it was 10.8 upbm affinity estimate (log intensity, higher = more binding, comparable within an allelic series); with NKX2-5 [8], 12.5 upbm affinity estimate (log intensity, higher = more binding, comparable within an allelic series).

In the case of CACTCGAA, the binding signal was 12 upbm affinity estimate (log intensity, higher = more binding, comparable within an allelic series) with NKX2-5 [1]; 12.5 upbm affinity estimate (log intensity, higher = more binding, comparable within an allelic series) in the assay with NKX2-4 [2]; 13 upbm affinity estimate (log intensity, higher = more binding, comparable within an allelic series) with NKX2-4 [3]; 12.5 upbm affinity estimate (log intensity, higher = more binding, comparable within an allelic series) in the assay with NKX2-4 [10]; 13.1 upbm affinity estimate (log intensity, higher = more binding, comparable within an allelic series) in the assay with NKX2-4 [11]; 11.9 upbm affinity estimate (log intensity, higher = more binding, comparable within an allelic series) with NKX2-5 [8].

As for CCGACCTC, the binding signal in the assay with NKX2-5 [1] was 8.77 upbm affinity estimate (log intensity, higher = more binding, comparable within an allelic series); with VENTX [12], 7.98 upbm affinity estimate (log intensity, higher = more binding, comparable within an allelic series); with VENTX [13], 7.99 upbm affinity estimate (log intensity, higher = more binding, comparable within an allelic series); with VENTX [14], 8.1 upbm affinity estimate (log intensity, higher = more binding, comparable within an allelic series); with NKX2-5 [8] it was 8.83 upbm affinity estimate (log intensity, higher = more binding, comparable within an allelic series).

With CGGTGCAG, the binding signal with NKX2-5 [1] is 8.83 upbm affinity estimate (log intensity, higher = more binding, comparable within an allelic series); with NKX2-4 [2], 9.49 upbm affinity estimate (log intensity, higher = more binding, comparable within an allelic series); with NKX2-4 [3], 9.46 upbm affinity estimate (log intensity, higher = more binding, comparable within an allelic series); with NKX2-4 [10], 9.46 upbm affinity estimate (log intensity, higher = more binding, comparable within an allelic series); with NKX2-4 [11] it was 9.48 upbm affinity estimate (log intensity, higher = more binding, comparable within an allelic series); with NKX2-5 [8], 8.91 upbm affinity estimate (log intensity, higher = more binding, comparable within an allelic series).

For the sequence CCTCTTGA, the binding signal with NKX2-5 [1] was 12.5 upbm affinity estimate (log intensity, higher = more binding, comparable within an allelic series); with NKX2-4 [2], 12.7 upbm affinity estimate (log intensity, higher = more binding, comparable within an allelic series); with NKX2-4 [3], 13 upbm affinity estimate (log intensity, higher = more binding, comparable within an allelic series); with NKX2-4 [10] it was 12.5 upbm affinity estimate (log intensity, higher = more binding, comparable within an allelic series); with NKX2-6 [4], 11.7 upbm affinity estimate (log intensity, higher = more binding, comparable within an allelic series); with NKX2-6 [5], 13.4 upbm affinity estimate (log intensity, higher = more binding, comparable within an allelic series). The binding signal is 13.2 upbm affinity estimate (log intensity, higher = more binding, comparable within an allelic series) with NKX2-4 [11]; 10.5 upbm affinity estimate (log intensity, higher = more binding, comparable within an allelic series) with NKX2-6 [6]; 12.5 upbm affinity estimate (log intensity, higher = more binding, comparable within an allelic series) in the assay with NKX2-5 [8].

As for CCGACGCC, the binding signal is 8.82 upbm affinity estimate (log intensity, higher = more binding, comparable within an allelic series) with NKX2-5 [1]; 8.14 upbm affinity estimate (log intensity, higher = more binding, comparable within an allelic series) with VENTX [12]; 8.37 upbm affinity estimate (log intensity, higher = more binding, comparable within an allelic series) with VENTX [13]; 8.23 upbm affinity estimate (log intensity, higher = more binding, comparable within an allelic series) with VENTX [14]; 8.94 upbm affinity estimate (log intensity, higher = more binding, comparable within an allelic series) with NKX2-6 [5]; 9.35 upbm affinity estimate (log intensity, higher = more binding, comparable within an allelic series) in the assay with NKX2-6 [6]. Moreover, the binding signal with NKX3-2 [7] was 10.5 upbm affinity estimate (log intensity, higher = more binding, comparable within an allelic series); with NKX2-5 [8], 8.73 upbm affinity estimate (log intensity, higher = more binding, comparable within an allelic series); with NKX3-2 [9] it was 10.5 upbm affinity estimate (log intensity, higher = more binding, comparable within an allelic series).

In the case of ATAATGGG, the binding signal with NKX2-5 [1] was 10.9 upbm affinity estimate (log intensity, higher = more binding, comparable within an allelic series); with VENTX [12], 11.4 upbm affinity estimate (log intensity, higher = more binding, comparable within an allelic series); with VENTX [13] it was 12.4 upbm affinity estimate (log intensity, higher = more binding, comparable within an allelic series); in the assay with VENTX [14] it was 11.4 upbm affinity estimate (log intensity, higher = more binding, comparable within an allelic series); in the assay with HOXB6 it was 9.9 upbm affinity estimate (log intensity, higher = more binding, comparable within an allelic series); with NKX2-5 [8] it was 11 upbm affinity estimate (log intensity, higher = more binding, comparable within an allelic series).

With CCGGTGGC, the binding signal was 8.61 upbm affinity estimate (log intensity, higher = more binding, comparable within an allelic series) in the assay with NKX2-5 [1]; 7.92 upbm affinity estimate (log intensity, higher = more binding, comparable within an allelic series) with VENTX [12]; 8.15 upbm affinity estimate (log intensity, higher = more binding, comparable within an allelic series) with VENTX [13]; 8 upbm affinity estimate (log intensity, higher = more binding, comparable within an allelic series) with VENTX [14]; 8.93 upbm affinity estimate (log intensity, higher = more binding, comparable within an allelic series) in the assay with NKX2-5 [8].

For the sequence GCGACGCC, the binding signal with NKX2-5 [1] is 8.87 upbm affinity estimate (log intensity, higher = more binding, comparable within an allelic series); with VENTX [12], 8.02 upbm affinity estimate (log intensity, higher = more binding, comparable within an allelic series); in the assay with VENTX [13], 8.21 upbm affinity estimate (log intensity, higher = more binding, comparable within an allelic series); in the assay with VENTX [14] it was 8.16 upbm affinity estimate (log intensity, higher = more binding, comparable within an allelic series); in the assay with HOXA2 [15] it was 7.22 upbm affinity estimate (log intensity, higher = more binding, comparable within an allelic series); with HOXA2 [16], 10.4 upbm affinity estimate (log intensity, higher = more binding, comparable within an allelic series). In addition, the binding signal with HOXA2 [17] was 10.6 upbm affinity estimate (log intensity, higher = more binding, comparable within an allelic series); with HOXA2 [18], 7.31 upbm affinity estimate (log intensity, higher = more binding, comparable within an allelic series); with NKX2-5 [8] it was 8.83 upbm affinity estimate (log intensity, higher = more binding, comparable within an allelic series).

On to CGTGCGGC, for which the binding signal is 8.72 upbm affinity estimate (log intensity, higher = more binding, comparable within an allelic series) in the assay with NKX2-5 [1]; 9.48 upbm affinity estimate (log intensity, higher = more binding, comparable within an allelic series) with NKX2-4 [2]; 9.35 upbm affinity estimate (log intensity, higher = more binding, comparable within an allelic series) with NKX2-4 [3]; 9.44 upbm affinity estimate (log intensity, higher = more binding, comparable within an allelic series) with NKX2-4 [10]; 9.47 upbm affinity estimate (log intensity, higher = more binding, comparable within an allelic series) with NKX2-4 [11]; 8.8 upbm affinity estimate (log intensity, higher = more binding, comparable within an allelic series) with NKX2-5 [8].
